# Reference: PubChem BioAssay AID743320 (Broad Institute, 2014)
# Potency and affinity values are given separately. Unmarked numbers belong to inactive results.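 Rule for the calls: active = signal drop whose fitted half-maximal potency is at most twice the top valid dose tested; inconclusive = flat curve inhibiting 30 to 70 percent, or a poor fit; inactive = the rest.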
# Target: Endoplasmic reticulum aminopeptidase 2 (Homo sapiens) (UniProt Q6P179)
# Assay: inhibition of ERAP2 arginine-AMC cleavage – biochemical, fluorescence plate reader, cherry-picked, set 2, selectivity assay for selective ERAP1 modulator project, dose response (AID 743320)
# Conditions: recombinant ERAP2, Arg-AMC fluorescence, 1 h; series mostly up to 11 µM; activity change, negative = inhibition: at the top concentration
# Sequence of Endoplasmic reticulum aminopeptidase 2 (Homo sapiens) (Q6P179 whole entry, looked up): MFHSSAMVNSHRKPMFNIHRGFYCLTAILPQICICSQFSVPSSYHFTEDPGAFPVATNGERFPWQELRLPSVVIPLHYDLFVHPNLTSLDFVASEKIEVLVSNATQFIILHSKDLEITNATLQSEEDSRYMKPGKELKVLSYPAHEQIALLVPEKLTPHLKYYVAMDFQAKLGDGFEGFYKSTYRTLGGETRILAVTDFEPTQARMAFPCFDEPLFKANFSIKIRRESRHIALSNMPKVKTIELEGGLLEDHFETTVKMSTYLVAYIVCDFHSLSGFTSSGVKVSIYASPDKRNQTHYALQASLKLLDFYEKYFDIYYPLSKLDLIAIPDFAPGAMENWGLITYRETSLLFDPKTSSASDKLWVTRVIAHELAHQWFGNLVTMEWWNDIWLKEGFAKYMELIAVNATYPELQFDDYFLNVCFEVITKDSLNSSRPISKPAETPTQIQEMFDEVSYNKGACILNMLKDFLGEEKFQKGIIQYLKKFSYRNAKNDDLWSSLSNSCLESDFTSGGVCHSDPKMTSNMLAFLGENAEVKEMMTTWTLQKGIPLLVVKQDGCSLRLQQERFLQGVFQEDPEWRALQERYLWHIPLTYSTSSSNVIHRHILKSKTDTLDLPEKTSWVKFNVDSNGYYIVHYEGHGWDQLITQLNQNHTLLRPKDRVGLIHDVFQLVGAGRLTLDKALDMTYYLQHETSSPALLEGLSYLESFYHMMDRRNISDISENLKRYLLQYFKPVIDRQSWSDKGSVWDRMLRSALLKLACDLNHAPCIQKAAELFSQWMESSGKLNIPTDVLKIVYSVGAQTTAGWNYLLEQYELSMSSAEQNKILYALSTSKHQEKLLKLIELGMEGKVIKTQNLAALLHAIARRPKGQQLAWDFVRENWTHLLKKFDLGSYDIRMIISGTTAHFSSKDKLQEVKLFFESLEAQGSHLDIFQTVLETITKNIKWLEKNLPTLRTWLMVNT
row,Structure (SMILES),"activity change, negative = inhibition"
1,CCCN(C)C[C@@H]1OCCCC[C@@H](C)Oc2ccc(NS(=O)(=O)c3c(C)noc3C)cc2C(=O)N([C@H](C)CO)C[C@@H]1C,-3.16% [at 10 µM]
2,C[C@@H]1CCCCO[C@H](CN(C)Cc2ccc(C(=O)O)cc2)[C@H](C)CN([C@@H](C)CO)C(=O)c2cc(NC(=O)Nc3ccc(C(F)(F)F)cc3)ccc2O1,11.3%
3,COc1ccc(NC(=O)Nc2ccc3c(c2)C(=O)N([C@@H](C)CO)C[C@@H](C)[C@H](CN(C)Cc2ccc(C(=O)O)cc2)OCCCC[C@H](C)O3)cc1,37.6%
4,COc1ccc(S(=O)(=O)N(C)C[C@@H]2Oc3ncccc3C(=O)N([C@H](C)CO)C[C@@H]2C)cc1,11.3% [at 5.6 µM]
5,Cc1noc(C)c1S(=O)(=O)N(C)C[C@@H]1OCCCC[C@@H](C)Oc2ccc(NS(=O)(=O)c3cccs3)cc2C(=O)N([C@@H](C)CO)C[C@@H]1C,21.7% [at 10 µM]
6,Cc1ccccc1-c1ccc2c(c1)O[C@@H](CN(C)Cc1ccc(C(=O)O)cc1)[C@@H](C)CN([C@H](C)CO)S2(=O)=O,8.67%
7,CCCN(C)C[C@@H]1OCCCC[C@@H](C)Oc2ccc(NS(=O)(=O)c3ccc(C)cc3)cc2C(=O)N([C@@H](C)CO)C[C@@H]1C,6.28% [at 5 µM]
8,C[C@@H]1CCCCO[C@@H](CN(C)C)[C@@H](C)CN([C@@H](C)CO)C(=O)c2cc(NS(=O)(=O)c3ccc(Cl)cc3)ccc2O1,2.17%
9,C[C@H]1CN([C@@H](C)CO)C(=O)c2cccc(NC(=O)Nc3ccc(F)cc3)c2O[C@@H]1CN(C)C(=O)Nc1ccc2c(c1)OCO2,18.2%
10,COc1ccc(CN(C)C[C@H]2OCCCC[C@@H](C)Oc3ccc(NS(=O)(=O)c4cccs4)cc3C(=O)N([C@@H](C)CO)C[C@@H]2C)cc1,10.1%
11,COc1ccc(NC(=O)Nc2ccc3c(c2)C(=O)N([C@H](C)CO)C[C@@H](C)[C@@H](CN(C)Cc2ccc(C(=O)O)cc2)OCCCC[C@@H](C)O3)cc1,2.96%
12,COC(=O)[C@H]1[C@H](CO)[C@H]2Cn3c(ccc(-c4ccncc4)c3=O)[C@H]2N1Cc1ccccc1F,15.2%
13,COc1ccc(CN(C)C[C@H]2OCCCC[C@@H](C)Oc3ccc(NS(=O)(=O)c4cccs4)cc3C(=O)N([C@H](C)CO)C[C@H]2C)cc1,3.67%
14,CCCN(C)C[C@@H]1OCCCC[C@@H](C)Oc2ccc(NS(=O)(=O)c3cccs3)cc2C(=O)N([C@H](C)CO)C[C@@H]1C,11%
15,C[C@@H]1CCCCO[C@@H](CN(C)Cc2ccccc2)[C@@H](C)CN([C@H](C)CO)C(=O)c2cc(NS(=O)(=O)c3cccs3)ccc2O1,12.1% [at 5.6 µM]
16,N#Cc1c(N)n(CCNC(=O)c2ccccc2)c2nc3ccccc3nc12,438%
17,C[C@H]1CN([C@@H](C)CO)C(=O)c2cccc(NC(=O)Nc3ccc4c(c3)OCO4)c2O[C@@H]1CN(C)CC1CC1,12.8%
18,CCCN(C)C[C@@H]1OCCCC[C@@H](C)Oc2ccc(NS(=O)(=O)c3ccccc3)cc2C(=O)N([C@H](C)CO)C[C@@H]1C,16%
19,COc1ccc(CN(C)C[C@@H]2OCCCC[C@@H](C)Oc3ccc(NS(=O)(=O)c4cccs4)cc3C(=O)N([C@@H](C)CO)C[C@H]2C)cc1,-1.25%
20,O=C(Nc1ccc(C(F)(F)F)cc1)N1[C@@H]2CNC[C@H]1C2c1ccc(-c2ccncc2)cc1 (stereo not given in full),1.51%
21,COc1ccc(CN(C)C[C@H]2OCCCC[C@@H](C)Oc3ccc(NS(=O)(=O)c4cccs4)cc3C(=O)N([C@@H](C)CO)C[C@H]2C)cc1,2.79%
22,Cc1ccc(S(=O)(=O)Nc2ccc3c(c2)C(=O)N([C@@H](C)CO)C[C@H](C)[C@H](CN(C)C)OCCCC[C@@H](C)O3)cc1,14.1%
23,CCCNC(=O)C[C@H]1CC[C@@H]2[C@H](COC[C@H](O)CN2C(=O)Nc2cccc(Cl)c2)O1,19.4%
24,CCCNC(=O)C[C@@H]1CC[C@@H]2[C@H](COC[C@H](O)CN2C(=O)Nc2cccc(Cl)c2)O1,22.2%
25,CCCN(C)C[C@@H]1OCCCC[C@@H](C)Oc2ccc(NS(=O)(=O)c3ccc(F)cc3)cc2C(=O)N([C@H](C)CO)C[C@@H]1C,10.6%
26,C[C@H](CO)N1C[C@H](C)[C@H](CN(C)CC2CCCCC2)Oc2c(NC(=O)Nc3ccc(C(F)(F)F)cc3)cccc2C1=O,11.4%
27,O=C(C[C@H]1CC[C@H]2[C@@H](COC[C@@H](O)CN2C(=O)Nc2cccc(Cl)c2)O1)N1CCCCC1,8.71%
28,C[C@@H]1CCCCO[C@H](CN(C)Cc2ccc(C(=O)O)cc2)[C@@H](C)CN([C@H](C)CO)C(=O)c2cc(NC(=O)Nc3ccc(C(F)(F)F)cc3)ccc2O1,2.62%
29,C[C@@H]1CCCCO[C@@H](CN(C)Cc2ccc3c(c2)OCO3)[C@@H](C)CN([C@@H](C)CO)C(=O)c2cc(NS(=O)(=O)c3ccccc3)ccc2O1,12.7% [at 5.6 µM]
30,C[C@H](CO)N1C[C@H](C)[C@H](CN(C)Cc2ccc(C(=O)O)cc2)Oc2c(NC(=O)Nc3ccccc3)cccc2C1=O,22.8%
